CCT chaperon mod: High-Throughput Screening for Modulators of Cytosolic Chaperonin Activity. purified chaperonin ATPase assay, HTRF ADP detection, 30 min. 0.3% of 360,000 active. activity change, % (concentration not given with the values), hits read low; in the data active = activity change below about -30%
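Nucleotide hydrolysis assay: TRiC at 20–40 nM final (set by batch activity) with 10 uM ATP, 30 min at 37 °C, in presence of 76 uM compound. Detection by competitive ADP HTRF, 30 min ambient.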
Akt phos inh: HTS Assay for Inhibitors of Akt Phophorylation: Primary Screen. activity change, % for hits at 50 µM. 0.32% of 360,000 active. Neuro2A IGF-stimulated pAkt S473 HTRF, 20 min; stronger effect = lower value. AID 651550, 2012; in the data active = activity change below about -80%; inconclusive = mostly about -51% to -80%
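Single-point screen (50 µM final compound) in Neuro2A cells stimulated 20 min with 6 nM IGF at 37 deg C. After lysis, Ser473-phosphorylated Akt read by HTRF (ex 330 nm, em 615/665 nm) as the 665/615 ratio.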
CtBP-E1A inh: qHTS Assay for Inhibitors of the CtBP/E1A Interaction. CtBP / adenovirus E1A interaction (AlphaScreen). AlphaScreen GST-E1A/His-CtBP binding, 1536-well; stronger effect = lower value. activity change, % (concentration not given with the values). 0.49% of 340,000 active. AID 651724, 2012
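AlphaScreen with 125 nM GST-E1A and 125 nM His-CtBP (5X stocks) in Tris pH 8.0, 300 mM NaCl, BSA, Tween 20, TCEP. Compounds preincubated 2 h at 37 deg C, then glutathione donor/nickel acceptor beads added for 1 h at 37 deg C in dark.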
Six1-Eya2 blk: qHTS Assay for Inhibitors of the Six1/Eya2 Interaction | 0.56% of 360,000 active | activity change, % (no concentration beside the values) | AlphaScreen GST-Six1/His-Eya2 binding, biochemical; stronger effect = lower value | Homeobox protein SIX1 (Homo sapiens) + Protein phosphatase EYA2 (Homo sapiens), … | AID 651725, 2012
Target sequence (O00167 whole entry, looked up): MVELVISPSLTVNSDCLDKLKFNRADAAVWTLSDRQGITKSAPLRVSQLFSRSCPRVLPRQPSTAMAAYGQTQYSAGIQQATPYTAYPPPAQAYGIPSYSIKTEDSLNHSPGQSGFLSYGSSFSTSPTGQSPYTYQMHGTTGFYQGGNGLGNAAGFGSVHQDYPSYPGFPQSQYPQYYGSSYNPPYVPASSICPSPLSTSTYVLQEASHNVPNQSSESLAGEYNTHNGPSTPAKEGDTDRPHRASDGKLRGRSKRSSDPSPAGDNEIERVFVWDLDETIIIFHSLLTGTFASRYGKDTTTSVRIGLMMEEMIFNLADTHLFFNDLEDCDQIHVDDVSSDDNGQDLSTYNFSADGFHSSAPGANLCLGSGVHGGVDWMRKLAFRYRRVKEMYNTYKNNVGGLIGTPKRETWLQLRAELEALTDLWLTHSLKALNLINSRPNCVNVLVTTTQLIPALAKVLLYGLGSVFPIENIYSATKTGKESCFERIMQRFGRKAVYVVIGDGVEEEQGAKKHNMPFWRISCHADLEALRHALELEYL
Target sequence (Q15475 whole entry, looked up): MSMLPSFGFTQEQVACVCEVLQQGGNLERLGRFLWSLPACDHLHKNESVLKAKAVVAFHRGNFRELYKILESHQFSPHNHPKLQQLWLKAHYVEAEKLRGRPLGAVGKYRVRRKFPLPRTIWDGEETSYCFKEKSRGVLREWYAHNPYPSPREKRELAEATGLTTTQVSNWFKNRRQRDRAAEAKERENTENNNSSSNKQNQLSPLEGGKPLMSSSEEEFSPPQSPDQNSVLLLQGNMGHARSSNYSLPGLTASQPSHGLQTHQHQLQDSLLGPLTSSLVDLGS
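Six1/Eya2 binding was read as AlphaScreen signal after compounds were pinned into GST-Six1 plus His-tagged Eya2 (5X stock 250/500 nM) in pH 8.0 Tris/NaCl/TCEP buffer, beads added, then incubated 1 h, 37 C, dark.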
An asterisk follows results filed as active; i = inactive; ? = inconclusive; nt = no result given. Hits are enriched below; roughly 1.2% of the tested compounds scored in any of these assays. Cut-off read from the data, not from the text of the source, unless noted: active = activity change below about -65%; inconclusive = mostly about -30% to -63%; inactive = weaker than that. % is set by controls: 0 for no effect and ±100 for the full control effect.

SMILES	CCT chaperon mod	Akt phos inh	CtBP-E1A inh	Six1-Eya2 blk
CSCCC(=O)Nc1nc(-c2ccccn2)cs1	-8.6	i	-3.8	-71.4*
COc1ccc(-c2nnc(SCC(=O)N3CCCCC3)o2)cc1OC	0.3	i	4.6	0.8
Cc1ccc(S(=O)(=O)NNC(=O)C(=O)NNc2ccccn2)cc1	-4.2	i	-92.6*	-88.2*
CCOC(=O)c1c2c(n(Cc3ccccc3)c1C)C(=O)C(=O)c1ccccc1-2	-1.0	i	-79.2*	?
Cc1cc(NC(=O)CS(=O)(=O)c2ccc(Cl)cc2)no1	-87.5*	nt	nt	-2.3
CCOc1ccccc1N(CC(=O)NC1CCCC1)C(=O)CNC(=O)c1cccs1	2.0	i	0.0	-0.9
CCN(CC)S(=O)(=O)c1cccc(C(=O)N/N=C/c2cc(OC)c(O)c(OC)c2)c1	-2.0	i	-23.6	?
CN1CCc2nc(NC(=O)c3cccc(S(=O)(=O)N4CCc5ccccc54)c3)sc2C1	-35.1*	i	-6.2	-3.4
CCOC(=O)c1cc(-c2ccc3c(c2)OCO3)nc2onc(C)c12	1.3	-116.7%*	9.7	18.7
CCOc1cc(C)c(Cl)cc1S(=O)(=O)N1CCCC1	0.9	-118.6%*	1.6	20.1
CCOC(=O)N1CCC(NC(=O)c2cc3sccc3n2CC)CC1	-1.2	i	-12.1	-1.8
C/C(=N/O)c1cc(C(C)(C)C)c(O)c(C(C)(C)C)c1	0.0	-122.0%*	-1.0	-1.1
COc1ccc(C(=O)Nc2ccc(S(=O)(=O)Nc3onc(C)c3C)cc2)c(OC)c1	-35.2*	i	-0.3	-8.6
OC[C@@H]1CN(Cc2ccc3c(c2)OCO3)C[C@H](n2cnc3c(N4CCCC4)ncnc32)O1	-5.3	i	0.1	-5.1
Cc1n[nH]c(=S)n(NC(=O)CC(=O)Nn2c(=S)[nH]nc(C)c2=O)c1=O	0.4	i	24.0	-87.3*
NC(=S)N/N=C/c1ccc(OC(=O)c2cccnc2)cc1	-0.6	i	6.6	-4.1
N#Cc1c(NC(=O)CN2CCOCC2)oc(-c2ccccc2)c1-c1ccccc1	-1.3	-107.5%*	-14.4	-21.2
CCC(=O)Nc1ccc(NC(=O)c2cc3ccccc3o2)c(OC)c1	-6.5	i	-14.3	1.0
CCN1CCN(C(=S)c2ccc(Cl)cc2)CC1	-10.3	-114.9%*	4.8	0.0
CCCCOC(=O)CCc1nc2ccccc2[nH]c1=O	-2.3	i	2.2	3.1
Cc1ccccc1OCCCC(=O)NCc1ccco1	2.5	-100.9%*	55.2	20.2
COc1ccc(-c2nnc(SCC(=O)OC3CCCCC3)o2)cc1OC	-0.6	-117.1%*	6.6	3.5
Oc1c(C(Nc2nc3ccccc3s2)c2ccco2)ccc2cccnc12 (stereo not given)	-2.7	i	-16.4	-72.7*
COc1ccc(N2CC(C(=O)N/N=C/c3cc([N+](=O)[O-])ccc3O)CC2=O)cc1 (stereo not given)	-0.1	i	-77.2*	-89.6*
COc1ccc(-c2oc3ccccc3c2C(=O)OCc2ccccc2)cc1	-33.3*	i	49.5	47.6
SMILES	CCT chaperon mod	Akt phos inh	CtBP-E1A inh	Six1-Eya2 blk
CN(CC(=O)Nc1cccc(C(F)(F)F)c1)C1=NS(=O)(=O)c2ccccc21	2.5	i	-0.1	-23.0
Cc1ccc(SC(c2ccc(C)cc2)C(Cn2cncn2)C(=O)c2ccccc2)cc1 (stereo not given)	-3.1	i	-6.3	1.0
Cc1cc(-c2ccc(C)c(S(=O)(=O)N3CC(=O)Nc4ccccc43)c2)on1	-34.8*	i	1.9	-0.6
COc1ccc(CCNC(=O)C(=O)Nc2nccs2)cc1OC	-2.1	i	2.2	-0.7
O=C(O)CCCNC(=O)Cc1ccccc1	-91.1*	i	4.6	8.1
Cc1cc(C)n(Cc2ccc(C(=O)O)o2)n1	-4.8	i	4.2	5.5
Cc1onc(-c2ccccc2)c1C(=O)OCC(=O)Nc1ccc2c(c1)OCO2	-43.3*	i	-9.5	-6.0
CCCCC(=O)N(C)c1c(C)nc2ccc(C(=O)Nc3cccc(NS(C)(=O)=O)c3)cn12	1.6	i	-1.8	-1.0
COc1cc(/C=C(/C#N)C(=O)Nc2ccccc2)ccc1OCc1ccc(C(=O)O)cc1	2.7	i	nt	0.0

From PubChem
